In PubChem BioAssay AID485297 (National Center for Advancing Translational Sciences (NCATS), 2010):
In all, about 320,000 compounds went through this assay and about 9,100 (2.8%) were called active. About 3% were inconclusive and are not listed. Calls come from the whole dose curve; as a rule, active = well fitted activation curve with a large enough effect; inconclusive = small, poorly fitted or top-dose-only effect; inactive = no such curve, though single readings can be large or run the other way. What follows is part of a selection rich in actives, with near analogues and random picks from the rest.

Assay: qHTS Assay for Rab9 Promoter Activators; note: nearly all actives have a fitted effect of over 60% in size; for activation, negative = inhibition: % of control where 0% means no effect
Settings: Huh7 Rab9 promoter-luciferase reporter, luminescence, 24 h; series mostly up to 9.22 µM; activation, negative = inhibition: at the top concentration
Description: NIH Chemical Genomics Center [NCGC] NIH Molecular Libraries Probe Production centers Network [MLPCN] MLPCN Grant: MH089537-01 Assay Submitter (PI): Yiannis A. Ioannou NCGC Assay Overview: Niemann Pick Type C (NPC) is a rare neurodegenerative lipidosis that is characterized by lipid storage in the endosomal/lysosomal system. Treatment modalities for this devastating disease are currently non-existent due to the severe obstacles associated with accessing the central nervous system with proteins or genes (Ioannou, 2000). We have developed a new paradigm, termed "Orphan Receptor Bypass Therapy" (ORByT), to address these disorders. This paradigm posits the existence of endogenous "suppressor" proteins whose expression can dramatically improve LSD pathogenesis. The goal is the identification/discovery of small chemical compounds that can modulate the expression of these proteins and provide a new treatment modality for these devastating disorders. One such protein whose overexpression reverses aspects of the NPC phenotype is Rab9. We have developed and optimized a cell based luciferase reporter assay in 1536 well format for the identification of up-regulators of the Rab9 promoter.
The Rab9 promoter is cloned in front of the luciferase reporter gene, therefore […] promoter activation results in luciferase expression. Frozen stock of the Rab9 promoter transfected Huh7 cells were obtained from the laboratory of Dr. Yiannis Ioannou (The Mount Sinai School of Medicine, New York, NY). Cells were propagated and maintained at NCGC in medium containing RPMI-1640 supplemented with 10% FBS, 2mM L-glutamine, and 50ug/ml penicillin/streptomycin. Cells were harvested in and plated for assays in OP-MEM I reduced-serum medium supplemented with 10% FBS. The Amplite luciferase reporter gene assay kit was purchased from ABD Bioquest and prepared/stored according to manufacturers recommendations. qHTS Assay Setup: 1.Dispensed 5ul of Huh7 cells stably expressing Rab9-luciferase at a density of 1500 cells per well 1536-well plates. 2.Incubate cells at 37C, 5% CO2, and 95% humidity for 2 hours. 3.Transferred 23nl per well of compound in DMSO solution. 4.Incubated at 37C, 5% CO2, and 95% humidity for 24 hours. 5.Dispensed 3ul per well of Amplite reagent(ABD Bioquest) per well. 6.Incubate at ambient for 10 minutes. 7.Read using the luminescence protocol on the ViewLux plate reader (Perkin Elmer).
Potency is the fitted concentration of half-maximal effect.

Structure (SMILES)	activation, negative = inhibition	Potency
Cc1cc(NC(=O)CN2C(=O)NC(CCc3ccccc3)C2=O)no1 (stereo unspecified)	-0.496% (inactive)	–
Cc1ccc(NC(=O)Cn2c(C)csc2=O)cc1	6.72% (inactive)	–
C=CCc1c(C)nc2cc(-c3ccccc3)[nH]n2c1=O	–	1.41 µM (active)
CC(=O)c1ccc(NC(=O)c2ccc3c(Cl)c4c(nc3c2)CCCC4)cc1	-18.7% (inactive)	–
Cc1ccccc1NC(=O)C1CCN(C(=O)NC2CCCCC2)CC1	-3.27% (inactive)	–
Nc1ncnc2c1c(I)cn2[C@@H]1C[C@H](N)[C@@H](O)[C@H]1O	-40.3% [at 46.1 µM] (inactive)	–
CCN(CC(=O)Nc1c(F)cccc1F)C(=O)c1ccc(-c2ccc(C(C)=O)cc2)o1	-4.82% (inactive)	–
O=C(COC(=O)CCCN1C(=O)c2cccc3cccc(c23)C1=O)NC1CCS(=O)(=O)C1 (stereo unspecified)	-1.11% (inactive)	–
Cc1ccc(S(=O)(=O)N(NC2=NS(=O)(=O)c3ccccc32)C(=O)c2ccccc2)cc1	0.999% (inactive)	–
Cc1ccccc1Nc1nc(-c2cccnc2)cs1	–	2 µM (active)
Cc1ccc(-n2ncc3c(Nc4cccc(C(=O)O)c4)ncnc32)cc1	–	0.355 µM (active)
Cn1ccc(NC(=O)Nc2ccc(Cl)cc2)n1	25.5% (inactive)	–
S=C(NNC(=S)NC1CC2C=CC1C2)NC1CC2C=CC1C2 (stereo unspecified)	6.58% (inactive)	–
CC(C)Oc1ccc(C(=O)NCC(=O)Nc2ccc3c(c2)CCC3)cc1	-4.39% (inactive)	–
COc1ccc(C(=O)Cc2cnn(-c3ccccc3)c2)c(O)c1	–	3.16 µM (active)
Cc1cccc(-c2nc3ccc(C(=O)NCCN4CCN(C)CC4)cc3nc2-c2cccc(C)c2)c1	2.86% (inactive)	–
CC(=O)Cn1cnc2c(cnn2-c2ccccc2)c1=O	14.2% (inactive)	–
c1ccc2cc(CCCc3cc4ccccc4cn3)ncc2c1	-1.89% (inactive)	–
Cc1cc(C)n2nc(C(=O)Nc3cccc(S(=O)(=O)N4CCOCC4)c3)nc2n1	-0.106% (inactive)	–
Cc1cc(C)n2nc(C(=O)OCC(=O)N(C)CC(=O)Nc3ccc(F)cc3)nc2n1	-4.64% (inactive)	–
O=C(Cn1nnc(-c2ccccc2)n1)NC(=O)NC1CCCC1	-3.17% (inactive)	–
O=C(NCCCn1ccnc1)c1cc(-c2ccccc2)on1	–	3.98 µM (active)

Structure (SMILES)	activation, negative = inhibition	Potency
Cc1ccc(N(CC(=O)NCC2CCCO2)C(=O)CNS(=O)(=O)c2ccc(Cl)cc2)cc1 (stereo unspecified)	3.13% (inactive)	–
Fc1cccc(Cl)c1CSc1ccc(-c2ccco2)nn1	–	2.51 µM (active)
COc1ccccc1OCCNC(=O)C(CCSC)NC(=O)COc1ccccc1 (stereo unspecified)	13% (inactive)	–
COc1ccc(C(=O)O/N=C(\N)c2ccccn2)cc1[N+](=O)[O-]	–	4.47 µM (active)
CC1(C(=O)OCC(=O)Nc2ncc(Cl)cc2Cl)CC1(Cl)Cl (stereo unspecified)	-3.32% (inactive)	–
COc1ccc(C(=O)NCCNc2ccc([N+](=O)[O-])cn2)cc1	-2.26% (inactive)	–
O=C(CCCCO)c1ccc(O)c(Cl)c1	-2.36% (inactive)	–
COc1ccc([N+](=O)[O-])cc1-c1nc2ccccc2nc1-c1ccccc1	2.73% (inactive)	–
Cc1[nH]n(-c2cccc(Cl)c2)c(=O)c1-c1ccc(Cl)cc1	13.2% (inactive)	–
O=C(CN1C2=NCCN2c2ccccc21)c1cccs1	-0.857% (inactive)	–
O=C(CN1CCCSc2ccccc21)N1CCN(S(=O)(=O)c2cccc(F)c2)CC1	-7.54% (inactive)	–
CCc1ccc(CN(C)C(C)C(=O)Nc2ccc(S(=O)(=O)N3CCCC3)cc2)cc1 (stereo unspecified)	-0.394% (inactive)	–
O=C(Nc1cc(C(F)(F)F)ccc1Cl)c1cc(C2CC2)on1	-1.69% (inactive)	–
Cc1ccc(C(=O)CNc2ccc(F)cc2)cc1	0.986% (inactive)	–
COc1ccccc1C(=O)NCC(=O)NCCSc1ccc(Br)cc1	3.4% (inactive)	–
COc1ccc(CNC(=O)CN2C(=O)NC3(CCCc4sccc43)C2=O)cc1 (stereo unspecified)	6.95% (inactive)	–
Cc1sc2ncnc(SCC(=O)Nc3ccc(CN4CCCC4)cc3)c2c1C	-3.72% (inactive)	–
CN(C(=O)Cn1nnc(-c2ccc(F)cc2)n1)C1CCS(=O)(=O)C1 (stereo unspecified)	-6.86% (inactive)	–
C/C(=N\Nc1nc2ccccc2[nH]1)c1cccs1	–	1 µM (active)
Cc1cccc(OCCC(=O)Nc2ccccc2C(N)=O)c1	2.71% (inactive)	–
N#Cc1ccc(C2=CC(=O)C[C@H](c3ccc(Cl)cc3)C2)cc1	-1.27% (inactive)	–
CC1CCCN(C(=O)CN2C(=O)c3ccccc3S2(=O)=O)C1 (stereo unspecified)	–	2.82 µM (active)

Structure (SMILES)	activation, negative = inhibition	Potency
COc1cc(NC(=O)c2cccs2)ccc1NC(=O)c1ccccc1Cl	1.49% (inactive)	–
CCCNC(=O)c1c(Cl)cnn1-c1ccc(C)cc1	–	2.51 µM (active)
O=C1c2ccccc2C(=O)N1Cc1cc(-c2ccccc2Cl)no1	0.361% (inactive)	–
O=C(OCc1ccc(Br)cc1)c1cccc(-c2nnc(-c3ccccc3)o2)c1	–	3.55 µM (active)
CCN(CC)c1ccc(/C=N/NC(=O)CNC(=O)c2cccs2)cc1	11.8% (inactive)	–
Cc1ccc(C)c(NC(=O)c2cc(-c3cc(C)cc(C)c3O)n[nH]2)c1	-6.62% (inactive)	–
CS(=O)(=O)N1CCN(c2cccc(Cl)n2)CC1	-4.47% (inactive)	–
Cc1ccc(Cl)cc1NC(=O)c1ccccn1	12% (inactive)	–
COc1ccc(OCC(=O)Nc2nnc(-c3ccco3)s2)cc1	-2.66% (inactive)	–
COc1cc(C(=O)OCC(=O)NC23CC4CC(CC(C4)C2)C3)cc(OC)c1OC	-5.87% (inactive)	–
Cc1ccc(C(=O)Cc2nnc(C)s2)cc1	–	2.82 µM (active)
CCOc1c(Nc2cccc(Cl)c2)c(=O)c1=O	-5.39% (inactive)	–
FC(F)(F)Oc1ccc(-c2cn3cccnc3n2)cc1	–	2.51 µM (active)
COc1ccccc1S(=O)(=O)NCc1ccc(C(=O)N(C)Cc2ccc(F)cc2)cc1	2.36% (inactive)	–
O=c1oc2ccccc2cc1-c1csc(Nc2ccc(O)cc2)n1	24.9% (inactive)	–
CCn1cnc2scc(-c3ccc(C)c(C)c3)c2c1=O	-0.893% (inactive)	–
CCOC(=O)c1c(CNCc2ccccc2F)c2sc(C)cc2n1C	2.34% (inactive)	–
Cc1ccc(C)c(NC(=O)CN(C)C(=O)c2ccc3ncsc3c2)c1	1.46% (inactive)	–
CCN(C(=O)COC(=O)CCOc1cccc(C)c1)c1c(N)n(Cc2ccccc2)c(=O)[nH]c1=O	-6.63% (inactive)	–
CCCCC[C@H]1CN(C2CCCCC2)C(=O)[C@@H]1CC(=O)NCc1ccc(OC)cc1	-4.04% (inactive)	–
COC(=O)c1ccc(NCC(=O)N2CCCCCC2)cc1	-45% (inactive)	–
CC(C)CC(=O)NC(=S)NCc1ccccc1	-0.334% (inactive)	–

Structure (SMILES)	activation, negative = inhibition	Potency
OC(COc1ccc(F)cc1Cl)CN1CCc2ccccc2C1 (stereo unspecified)	2.79% (inactive)	–
CCN(CC(=O)Nc1ccc(NC(C)=O)cc1)C(=O)CSC(=S)N1CCCC1	-2.35% (inactive)	–
CCC(CC)c1nnc(NC(=O)C2=COCCO2)s1	29% (inactive)	–
Cn1c(N)c(C(=O)COC(=O)COc2ccc(Cl)cc2)c(=O)n(C)c1=O	-7.69% (inactive)	–
Cc1ccc(OCC(=O)Nc2ccccc2C(=O)NC2CC2)cc1	-0.812% (inactive)	–
Nc1ccc(-c2nnc(-c3ccc(-c4ccccc4)cc3)o2)cc1	–	2.51 µM (active)
O=C(O[C@H]1[C@H](Cc2ccccc2)NS(=O)(=O)[C@H]2C[C@@H]3C=C[C@]12O3)c1ccc([N+](=O)[O-])cc1	-4.99% (inactive)	–
Cc1cccc(-n2cnc(C(=O)NNC(=S)Nc3ccccc3)c2)n1	2.6% (inactive)	–
CCCn1c(N)c(N(CCOC)C(=O)C2CCCC2)c(=O)[nH]c1=O	0.7% (inactive)	–
CSc1ccccc1OCc1cc(C(=O)N2C[C@H]3CC[C@H]2C3)no1	–	2.82 µM (active)
CSCCNC(=O)c1ccc2nc(Cc3ccccc3F)oc2c1	–	2.82 µM (active)
Cn1c2cc(B(O)O)sc2c2cnn(Cc3ccccc3F)c(=O)c21	-3.22% (inactive)	–
COc1ccc2oc(=O)c(C(=O)N3CCCc4ccccc43)cc2c1	-2.67% (inactive)	–
O=C(COC(=O)CNC(=O)C1CCCCC1)Nc1cccc(F)c1	1.46% (inactive)	–
O=C(CCc1nc2sc3c(c2c(=O)[nH]1)CCCC3)NCC(=O)Nc1ccccc1Br	-0.0082% (inactive)	–
COc1ccccc1-n1c(-c2cc(-c3ccco3)[nH]n2)n[nH]c1=S	-0.896% (inactive)	–
Cc1ccc(S(=O)(=O)N(C)C)cc1NC(=O)c1ccc(-n2cncn2)c([N+](=O)[O-])c1	-2.73% (inactive)	–
CN(C)/C=C(/C(=O)c1ccc(Cl)c(Cl)c1)c1nnnn1-c1ccccc1	-1.69% (inactive)	–
COc1cccc(OCC(=O)Nc2ccccc2C(N)=O)c1	–	2.82 µM (active)
O=C(CNS(=O)(=O)c1ccc2ccccc2c1)Nc1ccc(F)c(F)c1F	-2.94% (inactive)	–
O=C(Nc1ccnc(-c2ccncc2)n1)c1cccs1	-2.43% (inactive)	–
COc1ccc(CNC(=O)COC(=O)CCS(=O)(=O)c2ccc(C)cc2)cc1OC	-2.72% (inactive)	–

Structure (SMILES)	activation, negative = inhibition	Potency
CC(=O)Nc1ccc(S(=O)(=O)Nc2cccc(NC(=O)C(C)(C)C)c2)cc1	-4.58% (inactive)	–
O=C(COC(=O)CNC(=O)C1CCCCC1)NCc1ccccc1	0.266% (inactive)	–
CC(=O)Oc1ccc2c(=O)oc(-c3ccc([N+](=O)[O-])cc3)nc2c1	-3.36% (inactive)	–
Cc1cc(C)c(S(=O)(=O)N2CCC(C(=O)OCc3c(C)noc3C)CC2)c(C)c1	2.51% (inactive)	–
O=C(NC1=NCCS1)c1ccc(Cl)s1	–	3.98 µM (active)
CC(C)Cn1c(N)c(C(=O)COC(=O)C2CCCN2C(=O)c2cccs2)c(=O)n(C)c1=O (stereo unspecified)	-0.406% (inactive)	–
COc1cc(OC)cc(-c2c(-c3cccs3)c3cc(-c4ccc(OC)nc4)ccc3n2C)c1	-5.18% (inactive)	–
CC(=O)Nc1ccc(NC(=O)COc2ccc(-c3ccccc3)cc2)cc1	-5.02% (inactive)	–
CCC(=O)NC(=Nc1nc2ccccc2s1)NC(=O)CC	–	3.55 µM (active)
O=C(Nc1ccc(NC(=O)c2ccco2)c(Cl)c1)c1cccc([N+](=O)[O-])c1	2.88% (inactive)	–
CC(=NCC1CCCO1)c1c(O)[nH]c(=O)[nH]c1=O (stereo unspecified)	13.7% (inactive)	–
CN(CCOc1ccccc1)C(=O)c1cc(-c2ccco2)nc2ccccc12	-3.8% (inactive)	–
Cc1c(C(=O)Nc2ccccn2)oc2ccc(Br)cc12	–	3.55 µM (active)
C=CCn1c(C)cc(C2=NNC(=NCC)SC2)c1C	-38.6% (inactive)	–
CCCNC(=O)c1ccc(Cl)c(Cl)c1	-0.125% (inactive)	–
COc1cccc(-c2nnc(SCCOc3ccc4c(C)cc(=O)oc4c3)o2)c1	0.56% (inactive)	–
Cc1csc(NC(=O)CSc2nc(=O)n(CCCN(C)C)c3c2CCC3)n1	0.475% (inactive)	–
CCOC(=O)c1c(C)[nH]c(C(=O)NCCN2CCOCC2)c1C	-1.3% (inactive)	–
